# Assay results: PMC7862700, “An all-to-all approach to the identification of sequence-specific readers for epigenetic DNA modifications on cytosine”
# Key:
# Assay in all cases: DAPPL (digital affinity profiling via proximity ligation, sequencing); 10 mM Tris-HCl pH 7.5, 50 mM NaCl, 1 mM DTT, 4% glycerol, room temperature, 30 min; GST-TFs on glutathione beads, 16-mer random dsDNA library, 0.1% formaldehyde crosslink after washing; high values mean tight binding
# FLI1 = target: T1, FLI1 (Homo sapiens, UniProt Q01543 1-452); conditions: protein: recombinant; tags: N-terminal GST; dsDNA, one strand shown
# T1 sequence: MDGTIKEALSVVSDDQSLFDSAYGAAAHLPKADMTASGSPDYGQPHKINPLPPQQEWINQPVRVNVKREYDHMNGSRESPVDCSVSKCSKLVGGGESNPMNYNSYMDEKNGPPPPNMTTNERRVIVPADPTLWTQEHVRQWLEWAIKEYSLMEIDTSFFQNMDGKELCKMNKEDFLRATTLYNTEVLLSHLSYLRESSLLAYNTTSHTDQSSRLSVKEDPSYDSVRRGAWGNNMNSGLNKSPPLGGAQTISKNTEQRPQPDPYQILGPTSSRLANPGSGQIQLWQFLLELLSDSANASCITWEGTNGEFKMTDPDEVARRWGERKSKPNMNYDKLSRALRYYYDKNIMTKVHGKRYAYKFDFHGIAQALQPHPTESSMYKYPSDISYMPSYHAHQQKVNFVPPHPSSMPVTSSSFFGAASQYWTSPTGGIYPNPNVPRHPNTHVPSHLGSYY
# In short: (§1)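 Pools of DNA-barcoded human transcription factors, expressed in yeast as GST fusions on glutathione beads and combined with a tag-only sample, were incubated with 200 nmole of a 16-mer random double-stranded DNA library. Incubation took 30 min at room temperature in Tris/NaCl/DTT/glycerol buffer and was followed by washing, 0.1% formaldehyde crosslinking, proximity ligation (BsaI/T4 ligase, 1 h, 37 °C), PCR amplification and sequencing on an Illumina NextSeq500. Binding signal is the ratio of a hexamer's read frequency for a factor to its frequency for the tag-only sample.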
# ELK1 = target: T2, ELK1 (Homo sapiens, UniProt P19419 1-428); conditions: protein: recombinant; tags: N-terminal GST; dsDNA, one strand shown
# T2 sequence: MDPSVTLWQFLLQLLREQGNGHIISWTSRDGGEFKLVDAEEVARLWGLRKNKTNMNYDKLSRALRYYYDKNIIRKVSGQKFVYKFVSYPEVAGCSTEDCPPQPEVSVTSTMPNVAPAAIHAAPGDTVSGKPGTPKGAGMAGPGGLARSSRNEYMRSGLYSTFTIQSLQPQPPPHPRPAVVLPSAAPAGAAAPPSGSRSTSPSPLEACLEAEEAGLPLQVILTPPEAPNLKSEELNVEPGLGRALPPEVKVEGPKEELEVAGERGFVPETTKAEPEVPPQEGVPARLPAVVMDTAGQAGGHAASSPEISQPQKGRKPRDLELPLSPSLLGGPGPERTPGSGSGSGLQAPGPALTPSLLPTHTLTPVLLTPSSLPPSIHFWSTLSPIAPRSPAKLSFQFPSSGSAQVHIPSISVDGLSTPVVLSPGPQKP
# In short: as §1
# GABPA = target: T3, GABPA (Homo sapiens, UniProt Q06546 1-454); conditions: protein: recombinant; tags: N-terminal GST; dsDNA, one strand shown
# T3 sequence: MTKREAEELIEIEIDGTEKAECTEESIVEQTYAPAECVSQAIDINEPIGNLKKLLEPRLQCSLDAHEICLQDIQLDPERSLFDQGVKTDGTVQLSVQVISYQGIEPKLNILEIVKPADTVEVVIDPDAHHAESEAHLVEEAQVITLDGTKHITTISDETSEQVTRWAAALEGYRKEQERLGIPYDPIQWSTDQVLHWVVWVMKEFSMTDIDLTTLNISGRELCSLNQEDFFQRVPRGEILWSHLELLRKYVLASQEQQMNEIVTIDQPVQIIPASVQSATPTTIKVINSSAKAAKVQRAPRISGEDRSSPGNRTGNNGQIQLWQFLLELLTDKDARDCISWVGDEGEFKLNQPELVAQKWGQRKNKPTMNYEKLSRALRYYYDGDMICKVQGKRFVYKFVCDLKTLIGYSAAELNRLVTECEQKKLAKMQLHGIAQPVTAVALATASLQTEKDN
# In short: as §1
# ERG = target: T4, ERG (Homo sapiens, UniProt P11308 1-479); conditions: protein: recombinant; tags: N-terminal GST; dsDNA, one strand shown
# T4 sequence: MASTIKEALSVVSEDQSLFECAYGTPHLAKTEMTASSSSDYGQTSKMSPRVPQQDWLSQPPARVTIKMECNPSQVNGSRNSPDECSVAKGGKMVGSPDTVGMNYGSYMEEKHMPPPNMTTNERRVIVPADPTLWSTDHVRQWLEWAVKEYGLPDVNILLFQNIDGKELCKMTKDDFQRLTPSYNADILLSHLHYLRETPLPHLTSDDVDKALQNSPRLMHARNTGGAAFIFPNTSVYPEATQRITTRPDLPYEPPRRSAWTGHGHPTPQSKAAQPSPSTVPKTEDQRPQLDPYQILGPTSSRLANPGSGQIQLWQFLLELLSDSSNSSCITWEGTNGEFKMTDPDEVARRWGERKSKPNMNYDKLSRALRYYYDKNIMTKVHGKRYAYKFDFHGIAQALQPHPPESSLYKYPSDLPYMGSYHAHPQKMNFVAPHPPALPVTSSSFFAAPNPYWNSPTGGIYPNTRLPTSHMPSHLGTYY
# In short: as §1
# ELF1 = ELF1 (Homo sapiens, UniProt P32519 1-619); conditions: protein: recombinant; tags: N-terminal GST; dsDNA, one strand shown
# In short: as §1
# EHF = target: T5, EHF (Homo sapiens, UniProt Q9NZC4 1-300); conditions: protein: recombinant; tags: N-terminal GST; dsDNA, one strand shown
# T5 sequence: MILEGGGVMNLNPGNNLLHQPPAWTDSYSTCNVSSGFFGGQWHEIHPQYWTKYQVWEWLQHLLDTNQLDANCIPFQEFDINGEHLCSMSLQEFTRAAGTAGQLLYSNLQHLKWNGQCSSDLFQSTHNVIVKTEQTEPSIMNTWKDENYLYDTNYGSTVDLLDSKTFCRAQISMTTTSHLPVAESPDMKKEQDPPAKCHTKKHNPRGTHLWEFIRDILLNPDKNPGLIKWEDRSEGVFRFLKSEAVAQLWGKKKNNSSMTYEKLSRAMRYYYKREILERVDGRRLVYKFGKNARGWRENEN
# In short: as §1
# SPI1 = SPI1 (Homo sapiens, UniProt P17947 1-270); conditions: protein: recombinant; tags: N-terminal GST; dsDNA, one strand shown
# In short: as §1
# SPIB = SPIB (Homo sapiens, UniProt Q01892 1-262); conditions: protein: recombinant; tags: N-terminal GST; dsDNA, one strand shown
# In short: as §1
# ELK3 = target: T6, ELK3 (Homo sapiens, UniProt P41970 1-407); conditions: protein: recombinant; tags: N-terminal GST; dsDNA, one strand shown
# T6 sequence: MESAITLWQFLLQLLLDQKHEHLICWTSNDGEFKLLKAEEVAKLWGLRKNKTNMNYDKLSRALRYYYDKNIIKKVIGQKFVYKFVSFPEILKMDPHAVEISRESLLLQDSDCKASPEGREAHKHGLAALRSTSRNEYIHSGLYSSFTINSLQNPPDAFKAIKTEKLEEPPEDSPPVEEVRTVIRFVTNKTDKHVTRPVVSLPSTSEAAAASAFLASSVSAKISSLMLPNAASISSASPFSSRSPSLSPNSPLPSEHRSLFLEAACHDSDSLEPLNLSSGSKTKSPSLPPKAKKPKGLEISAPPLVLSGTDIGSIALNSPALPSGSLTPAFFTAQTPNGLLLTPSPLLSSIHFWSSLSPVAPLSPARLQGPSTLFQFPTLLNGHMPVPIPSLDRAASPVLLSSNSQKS
# In short: as §1
# FEV = target: T7, FEV (Homo sapiens, UniProt Q99581 1-238); conditions: protein: recombinant; tags: N-terminal GST; dsDNA, one strand shown
# T7 sequence: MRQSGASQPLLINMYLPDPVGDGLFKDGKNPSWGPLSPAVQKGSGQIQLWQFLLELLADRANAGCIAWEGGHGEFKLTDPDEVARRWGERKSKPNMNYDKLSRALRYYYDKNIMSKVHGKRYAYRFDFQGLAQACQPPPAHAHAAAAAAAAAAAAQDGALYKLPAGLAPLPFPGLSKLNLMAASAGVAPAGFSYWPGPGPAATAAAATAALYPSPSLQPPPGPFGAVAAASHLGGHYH
# In short: as §1
# ETV5 = ETV5 (Homo sapiens, UniProt P41161 1-510); conditions: protein: recombinant; tags: N-terminal GST; dsDNA, one strand shown
# In short: as §1
# HSF1 = HSF1 (Homo sapiens, UniProt Q00613 1-529); conditions: protein: recombinant; tags: N-terminal GST; chain copies: 3; dsDNA, one strand shown
# In short: as §1
# SPIC = target: T8, SPIC (Homo sapiens, UniProt Q8N5J4 1-248); conditions: protein: recombinant; tags: N-terminal GST; dsDNA, one strand shown
# T8 sequence: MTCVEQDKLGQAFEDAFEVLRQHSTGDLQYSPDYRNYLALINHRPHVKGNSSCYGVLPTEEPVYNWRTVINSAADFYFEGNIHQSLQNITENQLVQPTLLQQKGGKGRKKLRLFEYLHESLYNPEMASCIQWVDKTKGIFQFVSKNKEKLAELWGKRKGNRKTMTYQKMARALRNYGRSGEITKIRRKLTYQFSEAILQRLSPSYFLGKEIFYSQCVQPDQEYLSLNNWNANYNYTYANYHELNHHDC
# In short: as §1
# ELF4 = ELF4 (Homo sapiens, UniProt Q99607 1-663); conditions: protein: recombinant; tags: N-terminal GST; dsDNA, one strand shown
# In short: as §1
# ELK4 = target: T9, ELK4 (Homo sapiens, UniProt P28324-2 1-405); conditions: protein: recombinant; tags: N-terminal GST; dsDNA, one strand shown
# T9 sequence: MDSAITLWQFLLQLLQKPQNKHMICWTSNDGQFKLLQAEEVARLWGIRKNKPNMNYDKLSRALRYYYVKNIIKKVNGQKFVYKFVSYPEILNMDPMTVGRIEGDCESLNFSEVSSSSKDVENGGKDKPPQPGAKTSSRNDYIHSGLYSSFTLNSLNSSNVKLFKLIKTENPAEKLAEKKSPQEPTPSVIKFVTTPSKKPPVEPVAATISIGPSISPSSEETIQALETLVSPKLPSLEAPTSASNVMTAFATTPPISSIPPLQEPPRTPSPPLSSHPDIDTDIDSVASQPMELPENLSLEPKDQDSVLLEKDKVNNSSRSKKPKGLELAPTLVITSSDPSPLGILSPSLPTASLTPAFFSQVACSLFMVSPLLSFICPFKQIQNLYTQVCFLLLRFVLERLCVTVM
# In short: as §1
# ETV2 = target: T10, ETV2 (Homo sapiens, UniProt O00321 1-342); conditions: protein: recombinant; tags: N-terminal GST; dsDNA, one strand shown
# T10 sequence: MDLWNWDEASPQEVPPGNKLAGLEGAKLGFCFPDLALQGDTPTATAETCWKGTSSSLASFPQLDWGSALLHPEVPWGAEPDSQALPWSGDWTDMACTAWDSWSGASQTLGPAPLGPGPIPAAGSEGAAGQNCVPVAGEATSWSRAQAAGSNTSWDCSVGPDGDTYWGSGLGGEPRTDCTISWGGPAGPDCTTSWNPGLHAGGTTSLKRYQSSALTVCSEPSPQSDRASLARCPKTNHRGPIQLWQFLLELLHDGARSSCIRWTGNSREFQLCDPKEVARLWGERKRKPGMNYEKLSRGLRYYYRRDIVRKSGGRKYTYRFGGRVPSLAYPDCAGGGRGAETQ
# In short: as §1
# ELF3 = target: T11, ELF3 (Homo sapiens, UniProt P78545 1-371); conditions: protein: recombinant; tags: N-terminal GST; dsDNA, one strand shown
# T11 sequence: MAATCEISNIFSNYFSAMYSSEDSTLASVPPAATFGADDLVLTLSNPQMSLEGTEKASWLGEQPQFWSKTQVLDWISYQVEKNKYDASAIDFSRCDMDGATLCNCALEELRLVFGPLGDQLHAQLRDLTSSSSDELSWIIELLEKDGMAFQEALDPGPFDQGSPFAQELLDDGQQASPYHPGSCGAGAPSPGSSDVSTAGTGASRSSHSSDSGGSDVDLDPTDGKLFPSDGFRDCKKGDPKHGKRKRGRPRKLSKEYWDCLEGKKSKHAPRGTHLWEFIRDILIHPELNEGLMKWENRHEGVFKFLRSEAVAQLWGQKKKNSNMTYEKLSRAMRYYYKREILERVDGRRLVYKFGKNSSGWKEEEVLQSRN
# In short: as §1
# CRX = CRX (Homo sapiens, UniProt O43186 1-299); conditions: protein: recombinant; tags: N-terminal GST; dsDNA, one strand shown
# In short: as §1
# ETV1 = ETV1 (Homo sapiens, UniProt P50549 1-477); conditions: protein: recombinant; tags: N-terminal GST; dsDNA, one strand shown
# In short: as §1
# CRX, sequence (O43186 whole entry): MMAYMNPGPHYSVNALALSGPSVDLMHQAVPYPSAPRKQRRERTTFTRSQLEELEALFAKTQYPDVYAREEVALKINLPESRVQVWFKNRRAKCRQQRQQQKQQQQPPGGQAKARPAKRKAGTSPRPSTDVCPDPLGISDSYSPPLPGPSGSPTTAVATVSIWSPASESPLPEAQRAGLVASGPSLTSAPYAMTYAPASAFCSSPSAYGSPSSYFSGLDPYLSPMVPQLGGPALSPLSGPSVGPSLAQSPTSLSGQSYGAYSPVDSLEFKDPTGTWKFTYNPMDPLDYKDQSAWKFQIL
# SPIB, sequence (Q01892 whole entry): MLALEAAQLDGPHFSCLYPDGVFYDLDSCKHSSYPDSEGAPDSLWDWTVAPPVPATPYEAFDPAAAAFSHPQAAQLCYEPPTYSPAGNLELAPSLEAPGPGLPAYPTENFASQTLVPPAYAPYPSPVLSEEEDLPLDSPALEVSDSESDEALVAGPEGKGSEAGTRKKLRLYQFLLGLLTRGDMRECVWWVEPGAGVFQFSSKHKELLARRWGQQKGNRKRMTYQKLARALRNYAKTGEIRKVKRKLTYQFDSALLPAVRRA
# ELF1, sequence (P32519 whole entry): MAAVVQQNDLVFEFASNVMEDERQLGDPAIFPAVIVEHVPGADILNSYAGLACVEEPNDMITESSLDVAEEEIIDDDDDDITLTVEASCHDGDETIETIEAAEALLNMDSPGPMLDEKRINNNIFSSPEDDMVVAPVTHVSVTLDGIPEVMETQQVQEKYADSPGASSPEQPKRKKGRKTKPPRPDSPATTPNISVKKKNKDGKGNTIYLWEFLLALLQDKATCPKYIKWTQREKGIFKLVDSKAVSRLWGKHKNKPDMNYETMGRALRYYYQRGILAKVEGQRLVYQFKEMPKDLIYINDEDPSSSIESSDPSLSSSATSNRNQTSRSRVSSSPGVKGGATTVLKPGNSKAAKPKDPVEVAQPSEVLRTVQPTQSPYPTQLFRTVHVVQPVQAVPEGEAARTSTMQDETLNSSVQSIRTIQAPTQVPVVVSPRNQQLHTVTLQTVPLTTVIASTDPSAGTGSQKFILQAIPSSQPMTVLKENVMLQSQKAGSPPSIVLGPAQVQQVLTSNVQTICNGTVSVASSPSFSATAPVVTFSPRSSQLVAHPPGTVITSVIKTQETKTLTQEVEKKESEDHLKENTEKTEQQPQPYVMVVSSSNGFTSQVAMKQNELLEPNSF
# ETV5, sequence (P41161 whole entry): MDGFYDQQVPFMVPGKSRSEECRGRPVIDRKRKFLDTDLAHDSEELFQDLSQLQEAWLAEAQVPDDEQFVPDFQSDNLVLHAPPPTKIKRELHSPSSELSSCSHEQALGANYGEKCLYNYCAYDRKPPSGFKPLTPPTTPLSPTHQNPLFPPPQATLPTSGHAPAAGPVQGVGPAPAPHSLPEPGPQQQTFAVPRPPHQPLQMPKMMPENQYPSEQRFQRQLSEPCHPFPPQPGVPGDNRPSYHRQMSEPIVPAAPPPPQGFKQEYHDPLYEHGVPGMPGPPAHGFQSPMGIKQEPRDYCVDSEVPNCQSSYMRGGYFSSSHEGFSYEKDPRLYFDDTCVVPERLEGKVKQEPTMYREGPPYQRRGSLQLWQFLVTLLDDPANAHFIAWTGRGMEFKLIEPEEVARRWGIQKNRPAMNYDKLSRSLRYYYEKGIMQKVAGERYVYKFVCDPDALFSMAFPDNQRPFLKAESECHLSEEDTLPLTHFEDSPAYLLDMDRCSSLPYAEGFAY
# ELF4, sequence (Q99607 whole entry): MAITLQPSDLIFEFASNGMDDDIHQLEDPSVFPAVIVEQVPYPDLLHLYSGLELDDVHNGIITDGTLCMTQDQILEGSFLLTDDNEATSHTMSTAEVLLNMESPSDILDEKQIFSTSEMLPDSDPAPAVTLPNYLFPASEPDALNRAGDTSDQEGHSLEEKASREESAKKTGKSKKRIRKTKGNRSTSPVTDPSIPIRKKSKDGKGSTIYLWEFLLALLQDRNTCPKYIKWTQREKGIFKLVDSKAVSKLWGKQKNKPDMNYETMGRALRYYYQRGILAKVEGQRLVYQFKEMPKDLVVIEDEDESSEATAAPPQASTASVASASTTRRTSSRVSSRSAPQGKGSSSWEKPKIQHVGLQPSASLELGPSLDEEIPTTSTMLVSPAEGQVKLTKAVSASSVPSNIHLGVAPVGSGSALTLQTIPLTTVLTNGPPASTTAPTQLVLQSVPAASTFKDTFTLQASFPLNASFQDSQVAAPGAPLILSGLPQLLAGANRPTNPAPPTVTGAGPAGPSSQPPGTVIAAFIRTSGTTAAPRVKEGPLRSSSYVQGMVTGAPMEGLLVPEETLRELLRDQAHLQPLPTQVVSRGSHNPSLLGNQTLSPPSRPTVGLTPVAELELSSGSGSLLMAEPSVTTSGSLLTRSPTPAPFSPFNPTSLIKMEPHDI
# HSF1, sequence (Q00613 whole entry): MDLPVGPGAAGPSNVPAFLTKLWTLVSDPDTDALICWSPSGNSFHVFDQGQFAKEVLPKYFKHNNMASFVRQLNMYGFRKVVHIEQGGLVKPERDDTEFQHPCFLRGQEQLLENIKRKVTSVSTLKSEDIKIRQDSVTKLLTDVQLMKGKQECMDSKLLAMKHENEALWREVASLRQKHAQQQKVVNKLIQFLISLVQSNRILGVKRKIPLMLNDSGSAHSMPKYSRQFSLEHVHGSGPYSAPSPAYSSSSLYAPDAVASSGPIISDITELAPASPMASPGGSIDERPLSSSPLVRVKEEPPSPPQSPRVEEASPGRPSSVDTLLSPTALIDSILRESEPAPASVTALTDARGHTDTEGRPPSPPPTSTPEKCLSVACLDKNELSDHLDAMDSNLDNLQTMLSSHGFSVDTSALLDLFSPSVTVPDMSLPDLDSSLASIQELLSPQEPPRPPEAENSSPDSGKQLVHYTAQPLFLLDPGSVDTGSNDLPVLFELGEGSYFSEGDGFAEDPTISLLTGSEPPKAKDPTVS
# ETV1, sequence (P50549 whole entry): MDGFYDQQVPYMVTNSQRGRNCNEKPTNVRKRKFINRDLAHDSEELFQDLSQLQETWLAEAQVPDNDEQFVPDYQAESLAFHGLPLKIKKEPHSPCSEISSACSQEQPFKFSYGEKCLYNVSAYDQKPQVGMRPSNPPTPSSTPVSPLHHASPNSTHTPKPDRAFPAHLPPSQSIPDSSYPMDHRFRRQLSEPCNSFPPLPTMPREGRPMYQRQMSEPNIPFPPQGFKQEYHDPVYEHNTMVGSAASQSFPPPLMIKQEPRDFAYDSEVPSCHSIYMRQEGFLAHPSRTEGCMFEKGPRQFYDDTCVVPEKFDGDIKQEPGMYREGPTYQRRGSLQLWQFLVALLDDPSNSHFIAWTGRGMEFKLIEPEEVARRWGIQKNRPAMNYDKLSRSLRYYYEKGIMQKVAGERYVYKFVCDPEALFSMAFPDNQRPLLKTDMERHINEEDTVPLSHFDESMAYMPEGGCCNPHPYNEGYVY
sequence,measurement,setting,value
GCACTT,binding signal,FLI1,"1.61 fold enrichment (6-mer frequency, TF over GST control)"
same,binding signal,ELK1,"2 fold enrichment (6-mer frequency, TF over GST control)"
same,binding signal,GABPA,"1.87 fold enrichment (6-mer frequency, TF over GST control)"
same,binding signal,ERG,"1.93 fold enrichment (6-mer frequency, TF over GST control)"
same,binding signal,ELF1,"1.77 fold enrichment (6-mer frequency, TF over GST control)"
same,binding signal,EHF,"1.79 fold enrichment (6-mer frequency, TF over GST control)"
same,binding signal,SPI1,"2.23 fold enrichment (6-mer frequency, TF over GST control)"
same,binding signal,SPIB,"1.7 fold enrichment (6-mer frequency, TF over GST control)"
same,binding signal,ELK3,"1.99 fold enrichment (6-mer frequency, TF over GST control)"
same,binding signal,FEV,"2.33 fold enrichment (6-mer frequency, TF over GST control)"
same,binding signal,ETV5,"1.88 fold enrichment (6-mer frequency, TF over GST control)"
same,binding signal,HSF1,"1.17 fold enrichment (6-mer frequency, TF over GST control)"
same,binding signal,SPIC,"1.63 fold enrichment (6-mer frequency, TF over GST control)"
same,binding signal,ELF4,"1.77 fold enrichment (6-mer frequency, TF over GST control)"
same,binding signal,ELK4,"1.62 fold enrichment (6-mer frequency, TF over GST control)"
same,binding signal,ETV2,"1.66 fold enrichment (6-mer frequency, TF over GST control)"
same,binding signal,ELF3,"1.85 fold enrichment (6-mer frequency, TF over GST control)"
same,binding signal,CRX,"1.16 fold enrichment (6-mer frequency, TF over GST control)"
same,binding signal,ETV1,"1.86 fold enrichment (6-mer frequency, TF over GST control)"
